This is an account of results in PubChem BioAssay (Tox21).

Molecules are shown by their SMILES. Values without a mark were called inactive. The source made the active and inactive calls. Calls come from the whole dose curve; as a rule, active = well fitted curve in the direction sought with a large enough effect in the repeat runs; inconclusive = weak or mixed curves; inactive = flat fitted curve, though single readings scatter.
% is set by controls: 0 for no effect and ±100 for the full control effect.

This experiment in a line: qHTS assay to test for compound auto fluorescence at 535 nm (green) in HepG2 cell free culture (AID 720686). To be noted: Cell-free medium, green autofluorescence 485/535 nm; series mostly up to 91.3 µM. An excerpt:
U.S. Tox21 Program National Center for Advancing Translational Sciences [NCATS] NIH Chemical Genomics Center [NCGC] U.S. Environmental Protection Agency [EPA] National Institutes of Environmental Health Sciences [NIEHS] National Toxicology Program [NTP] U.S. Food and Drug Administration [FDA] Tox21 Assay Overview: Compound auto fluorescence often interferes with screening of the compound library against various biological targets and signaling pathways. Some of these compounds may have fluorophoric properties. Such properties may interfere with the assay outputs resulting in false positives and/or negatives. To decrease such complications and ensure the compound activities are relevant in terms of biological response, the Tox21 10K compound library was screened for auto fluorescence. From the fluorophores used as reporter signals in our screening assays, the auto fluorescence equivalencies of compounds against three fluorophores have been evaluated: Triamterene, Fluorescein and Rose Bengal sodium for blue, green and red fluorescence, respectively. The fluorescence intensities were measured using Excitation/Emission wavelengths at 405/460nm, 485/535nm and 540/590nm for blue, green and red labels, respectively. This assay includes the green fluorescence data.
Tox21 Assay Protocol Summary: 5 uL of culture medium (MEM containing 10% FBS) per well was dispensed into black wall/clear bottom 1536-well plates using a Multidrop Combi Dispenser (ThermoFisher Scientific, Waltham, MA). After 23 nL compound or DMSO vehicle was transferred into assay plate by a pintool work station (Kalypsys, San Diego, CA), fluorescence intensities in the assay plates were measured by an Envision (PerkinElmer, Shelton, CT) plate reader using three labels for measuring blue, green and red fluorescence at […] 460, 535 and 590nm respectively.
(In qHTS, concentration-response curves come from the screen itself.)
In the case of `CN(C)CCCO[C@@H]1[C@H]2OC(C)(C)O[C@H]2O[C@@H]1C(O)CO` (stereo not given in full), the result was inactive.

Regarding `C=C(C)C1CC=C(C)C(=O)C1` (stereo not given), the call was inactive.

`COc1ccc2c(c1)c1c3n2CCN(C)C3=NCC1`: the compound was called inactive.

In the case of `CC1=C(O)C(=O)C(C)O1` (stereo not given), the result was inactive.

With `O=C1c2ccccc2C(=O)c2cc(Cl)ccc21`, the fluorescence, % of fluorescein control was -0.0292% [at 3.72 µM].

As for `CC(Oc1cc(Cl)ccc1Cl)C(=O)O` (stereo not given), the compound was called inactive.

As for `Cc1cc(-c2ccccc2)nnc1NCCN1CCOCC1`, the compound was classed as inactive.

In the case of `CO[C@@]1(NC(=O)Cc2cccs2)C(=O)N2C(C(=O)O)=C(COC(N)=O)CS[C@@H]21`, the call was inactive.

Take `OC1OCCOC1O` (stereo not given): the outcome was inactive.

Turning to `CCCCOCC(C)O` (stereo not given), the outcome was inactive.

With `O=C1OCCO1`, the call was inactive.

In the case of `C=CC(=O)CCCCC`, the compound was classed as inactive.

As for `C/C=C(\C)C(=O)OCCc1ccccc1`, the compound was called inactive.

On to `CCC(=O)c1c(O)cc(O)cc1O`, for which the call was inactive.

Consider `OCC1(CO)COCOC1`, for which the result was inactive.

Turning to `CC(C)=CCC/C(C)=C/COC=O`, the compound was classed as inactive.

In the case of `CCCCCCC1(C)CCC(=O)O1` (stereo not given), the call was inactive.

For the compound `CCCSSCCC`, the call was inactive.

In the case of `CCCCC1CCC(O)CC1` (stereo not given), the result was inactive.

Take `C[C@]12CCC(=O)C=C1CC[C@H]1[C@@H]3CC[C@](O)(C(=O)CO)[C@@]3(C)C[C@H](O)[C@@]12F`: the outcome was inactive.

`CCCCOCCOC(=O)COc1ccc(Cl)cc1Cl`: the compound was called inactive.

`c1ccc(-c2nn[nH]n2)cc1`: the compound was called inactive.

In the case of `COc1c2occc2c(OC)c2c(=O)cc(C)oc12`, the fluorescence, % of fluorescein control is 0.0616% [at 18.6 µM].

As for `Cc1c(N)cccc1Cl`, the call was inactive.

Regarding `C#CCN[C@@H]1CCc2ccccc21`, the call was inactive.

For `CCn1cc(C(=O)O)c(=O)c2cnc(N3CCCC3)nc21`, the fluorescence, % of fluorescein control is -0.0006% [at 18.6 µM].

For `CC(C)C1OCCN1CCOC(=O)NCCCCCCNC(=O)OCCN1CCOC1C(C)C` (stereo not given), the compound was classed as inactive.

On to `C=CCCCCCCCCC(=O)OCCCC`, for which the compound was classed as inactive.

In the case of `O=C(O)CSCC(=O)NC1CCSC1=O` (stereo not given), the compound was called inactive.

Turning to `CN1CCOC(c2ccccc2)c2ccccc2C1` (stereo not given), the fluorescence, % of fluorescein control was 0.0063% [at 18.6 µM].

As for `Cc1c(C(=O)c2c[nH]n(C)c2=O)ccc(S(C)(=O)=O)c1C1=NOCC1`, the call was inactive.

Turning to `CC(N)CCCC(C)(C)O` (stereo not given), the outcome was inactive.

In the case of `CCCC(=O)OCCC(C)CCC=C(C)C` (stereo not given), the compound was called inactive.

In the case of `Cc1ccccc1C(N)=O`, the compound was called inactive.

Take `CC(C)[C@H]1CC[C@H](C)C[C@@H]1O`: the outcome was inactive.

`Cc1ccc(C(C)NC(=O)[C@@H](NC(=O)OC(C)C)C(C)C)cc1` (stereo not given in full): the compound was classed as inactive.

Regarding `CN1C[C@@H]2C[C@H]1CN2c1cc2c(cc1F)c(=O)c(C(=O)O)cn2C1CC1`, the compound was called inactive.

As to `CC1c2ccccc2CN1NC(=O)c1ccc(Cl)c(S(N)(=O)=O)c1` (stereo not given), the compound was called inactive.

`CC(=O)O[C@@H]1CC2CCC1(C)C2(C)C` (stereo not given in full): the outcome was inactive.

In the case of `CCCCCCCCCCCCCBr`, the call was inactive.
